Measurements as given in PMC4336329 (PLoS ONE, 2015).
The campaign covered roughly 310,000 compounds. About 2,200 (0.71%) showed an effect of 50% or more. Effects have a minus sign here. The entries come from a sample that favours strong results as a whole.

These compounds were tested against human ether-à-go-go-related gene (hERG) potassium channel (human, UniProt Q12809) (assay: primary screen, population patch clamp on CHO cells stably expressing hERG; higher = less effect of the substance).
Sequence of human ether-à-go-go-related gene (hERG) potassium channel (Q12809 whole entry, looked up): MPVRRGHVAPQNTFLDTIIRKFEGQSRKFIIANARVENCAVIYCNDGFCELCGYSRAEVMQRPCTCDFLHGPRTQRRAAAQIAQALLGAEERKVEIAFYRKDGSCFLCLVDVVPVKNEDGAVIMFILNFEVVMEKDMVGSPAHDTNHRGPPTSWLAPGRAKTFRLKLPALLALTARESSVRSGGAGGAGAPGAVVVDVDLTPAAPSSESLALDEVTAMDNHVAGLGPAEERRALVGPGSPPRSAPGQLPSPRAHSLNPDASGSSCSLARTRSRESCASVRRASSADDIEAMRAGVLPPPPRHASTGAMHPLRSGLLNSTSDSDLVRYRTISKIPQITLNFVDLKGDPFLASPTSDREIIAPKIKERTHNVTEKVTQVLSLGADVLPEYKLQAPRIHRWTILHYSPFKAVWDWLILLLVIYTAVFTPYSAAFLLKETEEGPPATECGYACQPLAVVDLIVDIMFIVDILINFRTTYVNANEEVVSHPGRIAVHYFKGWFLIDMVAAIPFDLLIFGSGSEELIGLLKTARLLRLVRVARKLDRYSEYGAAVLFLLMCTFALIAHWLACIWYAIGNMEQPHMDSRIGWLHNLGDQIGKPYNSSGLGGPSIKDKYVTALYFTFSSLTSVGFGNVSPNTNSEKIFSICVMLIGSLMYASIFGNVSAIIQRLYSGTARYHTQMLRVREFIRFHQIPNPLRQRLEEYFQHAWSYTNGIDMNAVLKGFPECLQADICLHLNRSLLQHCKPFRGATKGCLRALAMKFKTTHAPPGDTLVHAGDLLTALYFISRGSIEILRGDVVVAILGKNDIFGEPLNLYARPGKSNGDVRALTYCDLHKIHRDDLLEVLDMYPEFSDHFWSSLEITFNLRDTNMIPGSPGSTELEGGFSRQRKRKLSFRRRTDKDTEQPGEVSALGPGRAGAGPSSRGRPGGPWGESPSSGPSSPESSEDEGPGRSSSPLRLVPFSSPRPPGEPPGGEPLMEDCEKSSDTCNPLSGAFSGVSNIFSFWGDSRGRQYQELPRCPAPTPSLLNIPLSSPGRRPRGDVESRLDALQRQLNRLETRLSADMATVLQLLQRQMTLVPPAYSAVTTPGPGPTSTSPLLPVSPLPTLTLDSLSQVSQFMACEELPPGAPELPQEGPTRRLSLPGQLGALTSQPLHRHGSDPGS
With `CCN(C(=O)CSc1nc(N)cc(N)n1)C1CCS(=O)(=O)C1` (stereo not drawn) the “hERG current change (%, negative = inhibition) at 1uM” value was 7.31%.
For `CCN(Cc1ccccc1)C(=O)C1CCN(C/C(C)=C/c2ccccc2)CC1.O=C(O)C(=O)O`, the “hERG current change (%, negative = inhibition) at 1uM” value was -31%.
In the case of `CCCOc1ccccc1N/C(=N/c1nc(C)cc(C)n1)NC(=O)Nc1ccc(Cl)cc1`, the “hERG current change (%, negative = inhibition) at 1uM” value is reported as 8.59%.
In the case of `COc1cccc(CN2CCCC(C(=O)c3ccccc3SC)C2)c1O` (stereo not drawn), the “hERG current change (%, negative = inhibition) at 1uM” value is reported as -76.9%.
With `CCC1CCCCN1CCCNC(=O)c1ccc2c(c1)N(Cc1ccc(F)cc1)C(=O)c1ccccc1S2=O` (stereo not drawn) the “hERG current change (%, negative = inhibition) at 1uM” value was -13.7%.
For `O=C(CSc1ccc2nnc(-c3ccccn3)n2n1)Nc1ccc2c(c1)OCO2`, the “hERG current change (%, negative = inhibition) at 1uM” value was 2.61%.
For `O=c1c(Cc2ccc(F)cc2)c(O)ccn1CCCn1ccnc1`, the “hERG current change (%, negative = inhibition) at 1uM” value was 20.5%.
`CCCC(=O)Nc1nnc(CCc2ccccc2)s1.Cl` was tested, and the “hERG current change (%, negative = inhibition) at 1uM” value was 12.1%.
In the case of `COc1ccc(OC)c(S(=O)(=O)NCC(=O)NC2CCCCCC2)c1`, the “hERG current change (%, negative = inhibition) at 1uM” value is reported as 16%.
`COc1ccc(CCNC(=O)c2c(C)nc3ccccn23)cc1` was tested, and the “hERG current change (%, negative = inhibition) at 1uM” value was 4.94%.
For `O=[N+]([O-])c1ccccc1NC1CCN(Cc2ccccc2)CC1`, the “hERG current change (%, negative = inhibition) at 1uM” value was -26.7%.
`COc1ccc(OCc2nnc(SCc3ccc(C(=O)O)cc3)o2)cc1` was tested, and the “hERG current change (%, negative = inhibition) at 1uM” value was 16.6%.
`CC(CCN1CCC(n2nccc2NC(=O)c2ccccc2Cl)CC1)c1ccccc1` (stereo not drawn) was tested, and the “hERG current change (%, negative = inhibition) at 1uM” value was -85.1%.
With `Cc1ccc(C)c(N2CCN(C(=O)C3CCCN(S(=O)(=O)c4c(C)[nH]c(=O)[nH]c4=O)C3)CC2)c1` (stereo not drawn) the “hERG current change (%, negative = inhibition) at 1uM” value was 9.86%.
With `CCCC(=O)N(Cc1cc(=O)[nH]c2ccccc12)c1ccccc1C` the “hERG current change (%, negative = inhibition) at 1uM” value was 13.1%.
With `O=C(C1=C(O)C(=O)N(CCCN2CCOCC2)C1c1ccc(Cl)cc1)c1cc2ccccc2o1` (stereo not drawn) the “hERG current change (%, negative = inhibition) at 1uM” value was 15.8%.
`O=C(Nc1ccccc1N1CCCCC1)c1ccccc1F` was tested, and the “hERG current change (%, negative = inhibition) at 1uM” value was -5.76%.
`Cc1ccc(S(=O)(=O)Nc2ccc(C(=O)NCc3cccnc3)cc2)cc1` was tested, and the “hERG current change (%, negative = inhibition) at 1uM” value was 10.9%.
`Cc1ccc(SCC(=O)Nc2ccc(C(=O)Nc3ccc(O)cc3)cc2)cc1` was tested, and the “hERG current change (%, negative = inhibition) at 1uM” value was 12.6%.
For `O=C(NCCc1ccc(Cl)cc1)c1cccnc1`, the “hERG current change (%, negative = inhibition) at 1uM” value was 9.38%.
In the case of `NC(=O)c1ccc(NC(=O)CCCNC(=O)c2ccc(Cl)cc2)cc1`, the “hERG current change (%, negative = inhibition) at 1uM” value is reported as 16.6%.
With `N=c1c(C(=O)NC2CCCCC2)cc2c(=O)n3ccccc3nc2n1CCc1ccccc1` the “hERG current change (%, negative = inhibition) at 1uM” value was -88.1%.
For `CN(CC1CCCCO1)C(=O)c1cc(COc2ccc(F)cc2Cl)on1` (stereo not drawn), the “hERG current change (%, negative = inhibition) at 1uM” value was -74.4%.
With `CCOC(=O)c1cnc2ccc(OC)cc2c1NCCc1ccc(OC)c(OC)c1` the “hERG current change (%, negative = inhibition) at 1uM” value was -69.5%.
`O=C(CSc1nn(-c2ccc(F)cc2)c(=S)s1)N1CCN(C(=O)c2ccco2)CC1` was tested, and the “hERG current change (%, negative = inhibition) at 1uM” value was -64.6%.
`C(=C\CSc1nnnn1-c1ccccc1)/CSc1nnnn1-c1ccccc1` was tested, and the “hERG current change (%, negative = inhibition) at 1uM” value was 0.568%.
In the case of `COc1cccc(NC(=O)CCN2CCC(C(N)=O)CC2)c1`, the “hERG current change (%, negative = inhibition) at 1uM” value is reported as 16.9%.
`Cc1cccc(N2CCN(C(=O)CSCc3c(C)noc3C)CC2)c1C` was tested, and the “hERG current change (%, negative = inhibition) at 1uM” value was 6.62%.
`O=CNc1ccc(OP(=O)(Oc2ccccc2)Oc2ccccc2)cc1` was tested, and the “hERG current change (%, negative = inhibition) at 1uM” value was 1.71%.
For `CCc1cc(=O)oc2cc(C)cc(OC(C)C(=O)NCCCn3ccnc3)c12` (stereo not drawn), the “hERG current change (%, negative = inhibition) at 1uM” value was 2.72%.
For `CC(C)Oc1cccc(C(=O)C2CCCN(Cc3ccc(Oc4ncccn4)cc3)C2)c1` (stereo not drawn), the “hERG current change (%, negative = inhibition) at 1uM” value was -7.28%.
For `Cc1ccc(CN2CCN(Cc3cccc(-n4cccn4)c3)CC2CCO)cc1` (stereo not drawn), the “hERG current change (%, negative = inhibition) at 1uM” value was -80.1%.
`COc1ccc(C)cc1S(=O)(=O)N(CC(=O)N1CCCC1)c1ccc(C)cc1` was tested, and the “hERG current change (%, negative = inhibition) at 1uM” value was -25.1%.
For `O=C(COC(=O)c1nc(Cl)c(Cl)c(Cl)c1Cl)NCc1ccccc1`, the “hERG current change (%, negative = inhibition) at 1uM” value was 3.59%.
For `OC(COCc1ccco1)CN1CCN(C(c2ccccc2)c2ccccc2)CC1` (stereo not drawn), the “hERG current change (%, negative = inhibition) at 1uM” value was -79.1%.
`COc1ccc(CN2CCC(CO)(CCOc3ccccc3)CC2)cc1C` was tested, and the “hERG current change (%, negative = inhibition) at 1uM” value was -77.6%.
In the case of `CCOC(=O)c1nn(-c2ccccc2C)c2nc(CC(C)C)c(C#N)c(=O)n12`, the “hERG current change (%, negative = inhibition) at 1uM” value is reported as 15.8%.
For `CCc1cc(=O)oc2cc(C)cc(OCC(=O)NCCCn3ccnc3)c12`, the “hERG current change (%, negative = inhibition) at 1uM” value was -7.42%.
With `O=C(CCC1CCN(C(=O)c2ccco2)CC1)NCc1ccc(F)cc1` the “hERG current change (%, negative = inhibition) at 1uM” value was -62%.
For `Cc1cc(N2CCN(S(=O)(=O)c3ccc(Cl)cc3)CC2)c2ccccc2n1`, the “hERG current change (%, negative = inhibition) at 1uM” value was -80.8%.
In the case of `CC(=O)c1ccc(N2CCN(S(=O)(=O)c3csc(C(N)=O)c3)CC2)cc1`, the “hERG current change (%, negative = inhibition) at 1uM” value is reported as -14.2%.
`COc1ccc(C[C@H]2CN3C(=NC[C@@H]3C)N2CCNC(=O)CCC2CCCCC2)cc1` was tested, and the “hERG current change (%, negative = inhibition) at 1uM” value was -63.7%.
With `CCCn1c(N2CCN(CC(=O)Nc3ccc4c(c3)OCCO4)CC2)nc2ccccc21.Cl` the “hERG current change (%, negative = inhibition) at 1uM” value was -29.2%.
`CCn1nc(C(C)C)cc1C(=O)N1CCCC(CO)(Cc2ccc(F)cc2F)C1` (stereo not drawn) was tested, and the “hERG current change (%, negative = inhibition) at 1uM” value was 5.81%.
In the case of `CN1CCN(c2nc(-c3ccccc3Cl)nc3ccccc23)CC1`, the “hERG current change (%, negative = inhibition) at 1uM” value is reported as -19.8%.
For `Cc1ccc(C(=O)NCCN2C3=NC[C@H](C(C)C)N3C[C@H]2Cc2ccc(O)cc2)cc1Br`, the “hERG current change (%, negative = inhibition) at 1uM” value was 0.0506%.
`Cc1ccc(S(=O)(=O)N2CCOC23CCN(C(=O)C(=O)NCCC(C)C)CC3)cc1` was tested, and the “hERG current change (%, negative = inhibition) at 1uM” value was 4.48%.
In the case of `O=C(/C=C/c1ccc(S(=O)(=O)NCc2ccco2)cc1)N1CCN(c2ccccc2)CC1`, the “hERG current change (%, negative = inhibition) at 1uM” value is reported as 5.15%.
For `CCOc1ccccc1Nc1nc(N)nc(CN2CCCCC2C)n1` (stereo not drawn), the “hERG current change (%, negative = inhibition) at 1uM” value was -9.01%.
With `CC(=O)N1CCc2cc(Br)cc(S(=O)(=O)CCC(=O)N3CCN(c4ccccn4)CC3)c21` the “hERG current change (%, negative = inhibition) at 1uM” value was 6.2%.
`N#Cc1ccccc1OCCCN1CCC(Cc2ccccc2)CC1.O=C(O)C(=O)O` was tested, and the “hERG current change (%, negative = inhibition) at 1uM” value was -83%.
With `CN1CCC(CO)(Cc2ccccc2)CC1` the “hERG current change (%, negative = inhibition) at 1uM” value was 4.74%.
With `O=C(CCCC(=O)OCC(=O)c1ccc(F)cc1)Nc1cc(C(F)(F)F)ccc1Cl` the “hERG current change (%, negative = inhibition) at 1uM” value was 12%.
`CCOC(=O)c1[nH]c2ccc(OC)cc2c1NC(=O)CCN1CCCC(C)C1` (stereo not drawn) was tested, and the “hERG current change (%, negative = inhibition) at 1uM” value was -3.69%.
